Values joined by “and” are separate entries in the source; they are usually repeats but may differ in a detail not shown here. Equal entries are not always repeated. The campaign covered roughly 5,500 compounds. About 2,000 (36%) were called active. Another 18% or so got no clear call; they are omitted. Rule as the data show it: active = normalized growth mostly below about 0.91 (no sharp cut-off); inconclusive = no clear call, values can overlap the other calls; inactive = mostly above about 0.92. Some of the results follow.
Assay: chemical genetic growth profiling, strain panel (AID 1159580);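 also: tested at 20 µM; growth read once vehicle control cultures reached saturation at 30 °C; 1 = growth at the plate median or of vehicle wells; lower values mean less growth of the strain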
Details: S. cerevisiae deletion strains, growth OD

Measured: normalized growth

CC[C@@]1(C2O[C@@H](C3O[C@@](O)(CC)[C@H](C)C[C@@H]3C)C[C@@H]2C)CC[C@H]([C@]2(C)CCC3(C[C@H](O)[C@@H](C)[C@@H]([C@H](C)[C@@H](OC)[C@H](C)C(=O)O)O3)O2)O1 (stereo not given in full)
inactive: locus YAL013W, strain DEP1, active compounds read low 0.998 | locus YAL021C, strain ccr4, active compounds read low 0.924 | locus YAL030W, strain snc1, active compounds read low 1.03 | locus YBL061C, strain skt5, active compounds read low 1.04 | locus YBR009C, strain hhf1, active compounds read low 1.02 | locus YBR021W, strain FUR4, active compounds read low 1.05 | locus YBR023C, strain chs3, active compounds read low 1.03 | locus YBR171W, strain sec66, active compounds read low 0.974 | locus YBR229C, strain ROT2, active compounds read low 1.03 | locus YBR231C, strain swc5, active compounds read low 1.06 | locus YBR279W, strain paf1, active compounds read low 1.03 | locus YCL011C, strain gbp2, active compounds read low 0.991 | locus YCL016C, strain dcc1, active compounds read low 1.02 | locus YCL029C, strain bik1, active compounds read low 0.982 | locus YCL069W, strain vba3, active compounds read low 0.998 | locus YCR088W, strain abp1, active compounds read low 0.966 | locus YDL005C, strain med2, active compounds read low 1.06 | locus YDL035C, strain GPR1, active compounds read low 1.04 | locus YDL040C, strain nat1, active compounds read low 1.03 | locus YDL074C, strain BRE1, active compounds read low 0.994 | locus YDL101C, strain DUN1, active compounds read low 0.99 | locus YDL134C, strain PPH21, active compounds read low 1.05 | locus YDL185W, strain tfp1, active compounds read low 0.96 | locus YDL192W, strain arf1, active compounds read low 0.999 | locus YDR001C, strain nth1, active compounds read low 0.972 | locus YDR069C, strain doa4, active compounds read low 1.03 | locus YDR101C, strain arx1, active compounds read low 1.01 | locus YDR159W, strain sac3, active compounds read low 1.02 | locus YDR162C, strain NBP2, active compounds read low 1.01 | locus YDR195W, strain ref2 1.04 | locus YDR297W, strain sur2, active compounds read low 1.04 | locus YDR318W, strain mcm21, active compounds read low 0.98 | locus YDR334W, strain swr1, active compounds read low 0.987 | locus YDR335W, strain msn5, active compounds read low 1.02 | locus YDR388W, active compounds read low 1.01 | locus YDR392W, strain spt3, active compounds read low 1.08 | locus YDR502C, strain sam2, active compounds read low 0.983 | locus YEL003W, strain gim4, active compounds read low 1 | locus YEL037C, strain rad23, active compounds read low 1.01 | locus YEL061C, strain CIN8 (second series), active compounds read low 1.01 | locus YEL061C, strain CIN8, active compounds read low 0.99 | locus YER015W, strain faa2, active compounds read low 1.01 | locus YER016W, strain bim1, active compounds read low 1.01 | locus YER110C, active compounds read low 1.01 | locus YER111C, strain swi4, active compounds read low 1.04 | locus YER155C, strain BEM2 (second series), active compounds read low 1.08 | locus YER155C, strain BEM2, active compounds read low 0.999 | locus YER167W, strain BCK2, active compounds read low 0.992 | locus YFR010W, strain ubp6, active compounds read low 1.02 | locus YGL078C, strain dbp3, active compounds read low 0.994 | locus YGL086W, strain mad1, active compounds read low 1 | locus YGL167C, strain pmr1, active compounds read low 1.05 | locus YGL173C, strain kem1, active compounds read low 1.04 | locus YGL227W, strain vid30, active compounds read low 1 | locus YGL240W, strain doc1, active compounds read low 1.04 | locus YGL248W, strain PDE1, active compounds read low 0.991 | locus YGL253W, strain hxk2, active compounds read low 0.983 | locus YGR078C, strain PAC10, active compounds read low 0.994 | locus YGR135W, strain pre9, active compounds read low 0.971 | locus YGR252W, strain gcn5, active compounds read low 0.976 | locus YHR013C, strain ard1, active compounds read low 1.03 | locus YHR027C, strain rpn1, active compounds read low 1.05 | locus YHR030C, strain SLT2, active compounds read low 1.01 and 0.966 | locus YHR079C, strain IRE1 (second series), active compounds read low 0.991 | locus YHR079C, strain IRE1, active compounds read low 0.956 | locus YHR094C, strain hxt1, active compounds read low 1.02 | locus YHR129C, strain ARP1, active compounds read low 1 | locus YHR142W, strain chs7, active compounds read low 0.966 | locus YHR200W, strain rpn10, active compounds read low 0.986 | locus YIL066C, strain RNR3, active compounds read low 1 | locus YIL073C, strain SPO22, active compounds read low 0.915 | locus YIL125W, strain kgd1, active compounds read low 0.993 | locus YIR030C, strain dcg1, active compounds read low 1 | locus YJL092W, strain hpr5, active compounds read low 0.973 | locus YJL095W, strain BCK1 (second series), active compounds read low 1.04 | locus YJL095W, strain BCK1, active compounds read low 0.972 and 0.975 | locus YJL115W, strain asf1, active compounds read low 1.02 | locus YJL134W, strain LCB3, active compounds read low 1.01 | locus YJL154C, strain vps35, active compounds read low 0.963 | locus YJL164C, strain tpk1, active compounds read low 0.993 | locus YJL166W, strain qcr8, active compounds read low 1.04 | locus YJL168C, strain set2, active compounds read low 1.03 | locus YJL187C, strain SWE1 (second series), active compounds read low 0.98 | locus YJR043C, strain POL32, active compounds read low 1.05 | locus YJR066W, strain TOR1, active compounds read low 0.941 | locus YKL009W, strain mrt4, active compounds read low 1 | locus YKL068W, active compounds read low 0.998 | locus YKL085W, strain MDH1 (second series), active compounds read low 0.942 | locus YKL085W, strain MDH1, active compounds read low 0.942 | locus YKL160W, strain elf1, active compounds read low 1.01 | locus YKL190W, strain CNB1, active compounds read low 0.981 | locus YKR001C, strain vps1, active compounds read low 1.03 | locus YKR026C, strain gcn3, active compounds read low 0.979 | locus YKR091W, strain srl3, active compounds read low 0.999 | locus YLL001W, strain dnm1, active compounds read low 1.02 | locus YLL026W, active compounds read low 1 | locus YLL041C, strain sdh2, active compounds read low 1.01 | locus YLR027C, strain aat2, active compounds read low 0.995 | locus YLR039C, strain RIC1, active compounds read low 1.32 | locus YLR058C, strain SHM2, active compounds read low 0.989 | locus YLR102C, strain apc9, active compounds read low 1.02 | locus YLR113W, strain HOG1, active compounds read low 0.947 | locus YLR221C, strain rsa3, active compounds read low 0.988 | locus YLR258W, strain gsy2, active compounds read low 1.03 | locus YLR262C, strain YPT6, active compounds read low 1.07 | locus YLR268W, strain sec22, active compounds read low 0.987 | locus YLR320W, strain mms22, active compounds read low 1.02 | locus YLR330W, strain CHS5, active compounds read low 0.994 | locus YLR342W, strain FKS1 (second series), active compounds read low 1.05 | locus YLR342W, strain FKS1, active compounds read low 1.01 | locus YLR357W, strain rsc2, active compounds read low 1.01 | locus YLR370C, strain arc18, active compounds read low 0.979 | locus YLR371W, strain rom2, active compounds read low 1.01 | locus YLR384C, strain iki3, active compounds read low 1.05 | locus YLR418C, strain cdc73, active compounds read low 0.993 | locus YML016C, strain PPZ1, active compounds read low 0.996 | locus YML032C, strain rad52, active compounds read low 1.01 | locus YML120C, strain ndi1, active compounds read low 1.01 | locus YML124C, strain tub3, active compounds read low 1.01 | locus YMR058W, strain fet3, active compounds read low 1.01 | locus YMR078C, strain ctf18, active compounds read low 1.02 | locus YMR125W, strain sto1, active compounds read low 0.982 | locus YMR129W, active compounds read low 0.999 | locus YMR205C, strain PFK2, active compounds read low 1.01 | locus YMR223W, strain ubp8, active compounds read low 0.983 | locus YMR263W, strain SAP30, active compounds read low 0.967 | locus YMR307W, strain GAS1, active compounds read low 1.23 | locus YNL067W, strain RPL9B, active compounds read low 0.959 | locus YNL071W, strain lat1, active compounds read low 1.01 | locus YNL128W, strain TEP1, active compounds read low 0.956 | locus YNL153C, strain GIM3, active compounds read low 0.997 | locus YNL183C, strain NPR1, active compounds read low 0.941 | locus YNL209W, strain ssb2, active compounds read low 1.05 | locus YNL233W, strain BNI4, active compounds read low 1 | locus YNL248C, strain rpa49, active compounds read low 1.03 | locus YNL250W, strain rad50, active compounds read low 0.998 | locus YNL271C, strain bni1, active compounds read low 1.01 | locus YNL298W, strain CLA4, active compounds read low 0.993 | locus YNL307C, strain MCK1, active compounds read low 1.05 | locus YNL322C, strain KRE1 (second series), active compounds read low 0.962 | locus YNL322C, strain KRE1, active compounds read low 0.99 | locus YNR049C, strain mso1, active compounds read low 0.985 | locus YNR052C, strain pop2, active compounds read low 0.988 | locus YOL012C, strain htz1 1.01 | locus YOL147C, strain pex11, active compounds read low 1.01 | locus YOR001W, strain rrp6, active compounds read low 1.02 | locus YOR061W, strain CKA2, active compounds read low 1 | locus YOR069W, strain VPS5, active compounds read low 1 | locus YOR070C, strain gyp1, active compounds read low 1.03 | locus YOR080W, strain dia2, active compounds read low 1.03 | locus YOR083W, strain WHI5, active compounds read low 1.01 | locus YOR136W, strain idh2, active compounds read low 0.99 | locus YOR144C, strain elg1, active compounds read low 1.01 | locus YOR184W, strain ser1, active compounds read low 0.977 | locus YOR231W, strain MKK1, active compounds read low 0.974 | locus YOR265W, strain rbl2, active compounds read low 1.04 | locus YOR290C, strain snf2, active compounds read low 0.978 | locus YOR316C, strain cot1, active compounds read low 1.01 | locus YPL051W, strain arl3, active compounds read low 1.01 | locus YPL055C, strain LGE1, active compounds read low 1.01 | locus YPL078C, strain atp4, active compounds read low 1.05 | locus YPL106C, strain sse1, active compounds read low 1.08 | locus YPL240C, strain hsp82, active compounds read low 1.04 | locus YPL241C, strain CIN2, active compounds read low 1.01 | locus YPL256C, strain CLN2, active compounds read low 0.993 | locus YPR119W, strain clb2, active compounds read low 1.02 | locus YPR141C, strain kar3, active compounds read low 0.993 | locus YPR163C, strain tif3, active compounds read low 1.05 | locus YPR167C, strain met16, active compounds read low 0.991 | strain wtn01, active compounds read low 0.99

Reference: PubChem BioAssay AID1159580 (chemical genetic matrix, 2015)
